Source: PubChem (National Center for Advancing Translational Sciences (NCATS))
Cruzain inh Det = cruzain (T. cruzi) inhibition with detergent. AID 1478. actives 0.43% (n = 200,000). purified cruzain, Z-FR-AMC fluorescence, 0.01% Triton. Potency, µM, usual class: inhibitors; also: nearly all actives have a fitted effect of over 40% in size
Target sequence (P25779 123-467 limits assumed): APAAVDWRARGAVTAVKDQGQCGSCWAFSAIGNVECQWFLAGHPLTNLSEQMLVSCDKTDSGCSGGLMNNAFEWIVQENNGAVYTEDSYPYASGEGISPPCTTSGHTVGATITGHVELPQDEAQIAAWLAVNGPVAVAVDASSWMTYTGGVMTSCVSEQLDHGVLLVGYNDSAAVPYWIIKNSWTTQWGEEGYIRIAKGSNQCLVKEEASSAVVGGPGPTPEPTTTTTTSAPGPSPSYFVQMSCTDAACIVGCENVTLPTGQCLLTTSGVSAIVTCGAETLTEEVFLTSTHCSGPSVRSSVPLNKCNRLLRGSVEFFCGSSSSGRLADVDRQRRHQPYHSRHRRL
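Z-FR-AMC hydrolysis (2 uM substrate) by cruzain (1.5 nM) monitored kinetically at ex 360/em 450 nm after 15 min room-temperature compound exposure; 0.01% Triton X-100, pH 5.5, 5 mM DTT.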
Cruzain noTriton = blocks cruzain activity in detergent-free assay | purified cruzain, Z-FR-AMC fluorescence, no detergent | Potency, µM, hits mostly inhibitors | actives 2.3% (n = 200,000) | AID 1476; also: nearly all actives have a fitted effect of over 40% in size
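Detergent-free condition (0.00005% Triton X-100) in acetate buffer pH 5.5 with DTT. 1.5 nM enzyme and compound were pre-mixed 15 min, then 2 uM Z-FR-AMC substrate added; reaction progress from fluorescence change between first and third reads (60 s).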
Numbers stand for hits; – = inactive; ? = inconclusive. Hits are enriched below; roughly 2.6% of the tested compounds scored in any of these assays. Calls follow the shape of the dose curve; as a rule, active = well fitted curve in the direction sought with a large enough effect; inconclusive = small, poorly fitted or top-dose-only effect, or another doubt; inactive = no such curve, though single readings can be large; an effect the other way counts as inactive or inconclusive.

SMILES | Cruzain inh Det | Cruzain noTriton
COc1ccc(NC(=O)CSC2=Nc3ccccc3C3=NC(Cc4ccccc4)C(=O)N23)cc1Cl (stereo unspecified) | – | 16µM
CNC(=O)c1cc2cccc(OC)c2oc1=O | – | –
CCOc1ccc(C2=C(C=Nc3c(C)n(C)n(-c4ccccc4)c3=O)C(c3ccc(F)cc3)c3ccccc3O2)cc1 (stereo unspecified) | – | 3.2µM
O=C(NCc1ccco1)c1n[nH]c(=O)c2ccccc12 | – | –
OC1(c2cccc(C(F)(F)F)c2)CCN(c2ncnc3c2[nH]c2ccccc23)CC1 | – | –
CC1CCCN(c2nc3c(c(=O)[nH]c(=O)n3C)n2Cc2ccccc2Cl)C1 (stereo unspecified) | – | –
CC1c2nc3ccccc3n2C(CC(=O)NCc2ccccn2)C(=O)N1Cc1ccccc1 (stereo unspecified) | – | 13µM
Cc1cccc(C(=O)Nc2ccc3oc(-c4cccc5c(Br)cccc45)nc3c2)c1 | – | ?
CCS(=O)(=O)c1c(Nc2ccc(F)c(Cl)c2)sc(C(=O)c2ccccc2)c1N | – | –
Cc1ccc(NC(=O)Cn2c(-c3nonc3N)nc3ccccc32)cc1Cl | – | 7.9µM
Cn1c(O)c(C2=c3ccccc3=NC2=O)sc1=Nc1ccc(Cl)cc1 | – | 25µM
COc1ccc(-c2noc(CNC(=O)c3ccc(OC)cc3OC)n2)cc1 | – | –
Cc1ccc(-n2nnnc2SCC(=O)c2ccc3c(c2)NC(=O)CO3)c(C)c1 | – | –
CCOC(=O)c1ccccc1N=N/C(C(C)=O)=C(/C)O | – | –
O=C(N/N=C\c1ccc(F)cc1)c1cc(OCC(F)(F)F)ccc1OCC(F)(F)F | – | –
CCCCCC(=O)N1CCN(c2ccc(C(C)=O)cc2F)CC1 | – | –
O=c1cc(CSc2nnnn2-c2ccccc2)nc2scc(-c3ccccc3)n12 | – | 25µM
Cc1ccc(S(=O)(=O)N2CCC(=O)N(CCOCc3cccc(C(F)(F)F)c3)CC2)cc1 | – | ?
Cc1cccc(NC(=O)c2ccc(F)c(S(=O)(=O)N3CCN(c4ccc(F)cc4)CC3)c2)c1 | – | ?
CCc1c(C)sc2c1CCN(C(=O)Nc1ccccc1C(F)(F)F)C2c1ccccc1 (stereo unspecified) | – | –
COc1cc(NC(=O)CSC2=Nc3ccccc3N=C(c3ccc(F)cc3)C2)cc(OC)c1 | – | –
O=C(Nc1nc(-c2ccc(S(=O)(=O)N3CCOCC3)cc2)cs1)c1ccccc1 | – | –
CC(/C=N/NC(=O)Cc1cccs1)=C\c1ccccc1 | – | –
O=C(Nc1cccc(-c2cn3ccccc3n2)c1)c1cc2ccccc2oc1=O | 3.55µM | ?
COc1ccc(/C=N/Nc2nc(-c3cccc(S(=O)(=O)N4CCCC4)c3)cs2)c(OC)c1 | – | 7.94µM
SMILES | Cruzain inh Det | Cruzain noTriton
COc1ccc(NC(=O)C2=C(C)Nc3c(C(=O)Nc4ccc(C)cc4)cnn3C2c2cccc(Cl)c2)cc1 (stereo unspecified) | – | 15.8µM
CCCCN(CCCC)C(=O)C1CCN(S(=O)(=O)c2cccc3nsnc23)CC1 | – | –
Cc1cccc(C(=O)Nc2ccc3oc(-c4ccncc4)nc3c2)c1 | 25µM | ?
Nc1nonc1-c1nc2ccccc2n1CC(=O)Nc1cccc(Cl)c1Cl | – | –
COc1ccc2nc(SCC(=O)NC3CCCc4ccccc43)[nH]c2c1 (stereo unspecified) | 14µM | –
CCc1c(C)sc2c1CCN(C(=O)Nc1ccccc1C(=O)OC)C2c1ccc(F)cc1 (stereo unspecified) | – | ?
Cc1cc(OCCCCCNCCO)cc(C)c1Cl | – | –
Cc1ccc2[nH]cc(CCNC(=O)c3cccnc3)c2c1 | – | –
Cc1ccc2c(Cl)c(C(=O)Nc3ccc4c(c3)OCO4)sc2c1 | – | 20µM
O=C(Nc1cc(Cl)cc(Cl)c1)c1ccc(F)c(S(=O)(=O)NCc2ccccc2Cl)c1 | – | ?
O=C(Oc1ccccc1)N1CCC[C@@]2(CCN(c3ncccn3)C2)C1 | – | –
CCOc1ccc(CCNC(=O)c2ccc3c(c2)N(Cc2ccc(C)cc2)CCS3)cc1 | – | ?
CCOc1ccccc1Nc1sc(C(=O)c2ccccc2)c(N)c1S(=O)(=O)c1ccc(C)cc1 | – | ?
CCOc1cc(N2CCOCC2)c(OCC)cc1NC(=O)CN1C(=O)NC2(CCc3ccccc32)C1=O (stereo unspecified) | – | ?
CC(C)c1ccc(NC(=O)CN2C(=O)COc3ccc(S(=O)(=O)Nc4ccccc4)cc32)cc1 | – | 20µM
NC(=S)N/N=C\c1c2ccccc2cc2ccccc12 | 0.891µM | 1µM
COc1cccc(C(=O)c2sc(Nc3ccc(F)c(Cl)c3)nc2N)c1 | – | –
O=C(Nc1ccccc1N1CCN(c2ccc(F)cc2)CC1)c1ccccc1 | – | ?
Nc1nonc1-c1nc2ccccc2n1CC(=O)N/N=C\c1ccc(-c2ccc(Cl)cc2)o1 | – | 4µM
O=C(CCc1nc2cccnc2n1Cc1cccs1)Nc1cccc(C(F)(F)F)c1 | – | –
COc1ccccc1N1CCN(S(=O)(=O)c2cc(C(=O)Nc3ccc(Oc4ccccc4)cc3)ccc2F)CC1 | – | 7.94µM
Cc1cc(C(=O)Nc2nc(C)c(C(=O)N(C)C)s2)ccc1[N+](=O)[O-] | – | –
S=C(NCCN1CCOCC1)N/N=C/c1c2ccccc2cc2ccccc12 | – | ?
Cc1nn(-c2ccccc2)c(Cl)c1C1C(C#N)=C(N)Oc2c1c(C)nn2-c1ccccc1 (stereo unspecified) | – | –
O=S(=O)(O/N=C1\CCCc2ccccc21)c1ccc(Cl)cc1 | – | –
SMILES | Cruzain inh Det | Cruzain noTriton
O=C(/C=C/c1ccc(Br)cc1)c1ccc(NC2=NCCCS2)cc1 | – | ?
Cn1c2ccccc2c2cnn(CC(=O)NCCCN3CCCCC3)c(=O)c21 | – | –
Fc1ccccc1Cn1nnc2c(NCc3ccccn3)ncnc21 | – | –
Cc1csc(NC(=O)c2cccc(Cn3nc(C)c(Br)c3C)c2)n1 | – | –
COC(=O)c1ccc(OCC2c3cc(OC)c(OC)cc3CCN2C(=O)Cc2ccccc2)cc1 (stereo unspecified) | – | ?
O=C(CCN1CCN(c2ccccc2F)CC1)Nc1ccccc1F | – | –
O=C(NCCN=C1NS(=O)(=O)c2ccccc21)c1ccncc1 | – | –
Cc1ccc(C2C3=C(CCCC3=O)Nc3[nH]c(=S)[nH]c(=O)c32)cc1 (stereo unspecified) | – | –
O=C(C1CCCN(S(=O)(=O)c2cccs2)C1)N1CCN(c2cccc(Cl)c2)CC1 (stereo unspecified) | – | –
Cc1c2cnn(-c3ccccc3)c(=O)c2c(C)n1CCCC(=O)Nc1ccc(F)cc1F | – | –
CCOC(=O)CC1C(=O)NCCN1C(=O)c1cc2c(=O)n3ccccc3nc2s1 (stereo unspecified) | 22µM | –
CC1=C(C(=O)Nc2ccc(Cl)cc2)C(c2ccccc2C)n2ncc(C(=O)Nc3ccc(C)cc3)c2N1 (stereo unspecified) | – | 31.6µM
O=C(Nc1nc(-c2ccc3c(c2)Cc2ccccc2-3)cs1)c1ccccc1 | – | 20µM
Cc1nc(SCc2nc3ccccc3[nH]2)c2oc3ccccc3c2n1 | ? | 16µM
